According to PubChem BioAssay (NCATS):
Results filed as inconclusive are left out. The source made the active and inactive calls. Unless noted, calls come from the whole dose curve; as a rule, active = well fitted curve in the direction sought with a large enough effect; inconclusive = small, poorly fitted or top-dose-only effect, or another doubt; inactive = no such curve, though single readings can be large; an effect the other way counts as inactive or inconclusive.

How the values were obtained:
[1] = AP1 Signaling Pathway (AID 357; active = well fitted curve in either direction with a large enough effect, not every such curve was filed as active;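 note: ME-180 reporter cells stimulated with EGF at its EC50 level; % is set by controls: 0 for no effect and ±100 for the full control effect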)
Procedure, shortened: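 Beta-lactamase reporter under AP-1 response element, ME-180 background. Stimulus: EC50 EGF. Compound exposure 5 h, 37 °C. Detection: CCF4, 2.5 h RT, 460/530 nm. Values: AC50 from titration.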

[2] = target: Cytochrome P450 1A2 (Homo sapiens) (UniProt P05177); experiment: p450-cyp1a2 (AID 410; calls by dose curve; note: potency is the fitted concentration of half-maximal effect;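 for activity change, negative = inhibition: -100% = full effect of reference inhibitor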)
Procedure, shortened: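 Inhibition was calculated relative to 57 uM furafylline (full inhibition). The reaction used human CYP1A2 at 20nM with Luciferin-ME at its Km, 100uM, driven by an NADPH-regenerating system for 60 min at room temperature.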

[3] = NFAT Signaling Pathway (AID 444; active = well fitted curve in either direction with a large enough effect, not every such curve was filed as active;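 note: carbachol stimulus at about its EC50 of 1 µM final; % is set by controls: 0 for no effect and ±100 for the full control effect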); settings: Jurkat NFAT-bla M1, carbachol, beta-lactamase ratio, 5 h; at 17.2 µM (top of the series) unless noted
Procedure, shortened: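 Jurkat cells with NFAT-driven β-lactamase reporter and co-expressed M1 receptor, stimulated with carbachol (final 1 uM, ~EC50), compound titration, 5 h at 37 °C. CCF4 loaded 1 h at RT; 460/530 nm ratio gave %activity and AC50.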

[4] = Stat Signaling Pathway (AID 446; active = well fitted curve in either direction with a large enough effect, not every such curve was filed as active;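 note: ME-180 cervical cancer cells given 40 pM IL-6 alongside compound; SIE-controlled beta-lactamase reporter measured as 460/530 nm FRET emission ratio; % is set by controls: 0 for no effect and ±100 for the full control effect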)
Procedure, shortened: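 ME-180 cells carrying a SIE-driven beta-lactamase reporter are stimulated with 40 pM IL-6 for 5 h at 37C in the presence of compound. The 460/530 nm FRET substrate ratio is read after 2.5 h at RT. Data are normalised to 300 pM IL-6 and to 125 nM JAK inhibitor controls.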

[5] = target: Mitogen-activated protein kinase 10 (Mus musculus) (UniProt Q61831); experiment: JNK3 AlphaScreen Assay (AID 530; active = well fitted curve in either direction with a large enough effect, not every such curve was filed as active;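 note: kinase came from lysate of stimulated human HepG2 cells; signal reports phosphorylation of biotinylated GST-cJun 1-79 at Ser73 with 10 µM ATP; % is set by controls: 0 for no effect and ±100 for the full control effect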)
Procedure, shortened: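 qHTS format: compounds tested as titrations against IL-1beta/TNF-alpha-activated HepG2 lysate JNK3 with biotin-GST-cJun substrate and 10 uM ATP at room temperature. Loss of anti-phospho-cJun AlphaScreen signal indicates inhibition.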

[6] = target: 3',5'-cyclic-AMP phosphodiesterase 4B (Homo sapiens) (UniProt Q07343); experiment: qHTS Assay for Inhibitors of PDE-IV (AID 607; active = well fitted activation curve with a large enough effect in the main read-out, with a control signal flat, not every such curve was filed as active; note: % of control where 0% means no effect)
Procedure, shortened: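 HEK293 ACTOne cells with CNG channel (1000/well), endogenous PDE4; membrane potential dye, compounds up to 22.9 uM final. Fluorescence Ex 535/Em 590; RO 20-1724 (100 uM final) as reference.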

[7] = qHTS Assay for Lipid Storage Modulators (AID 1519; calls by dose curve); settings: Drosophila S3 cells, BODIPY lipid droplet/cell ratio, laser cytometry, cells loaded with oleic acid; for activity change, negative = inhibition: at 25.7 µM (top of the series)
Procedure, shortened: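 Cells seeded at 5,000 per well were treated with compounds over a concentration series and loaded with oleic acid (400 uM, as added). Lipid droplet fluorescence (488 nm excitation, 500-530 nm channel) was read by laser-scanning cytometry and normalized to 20 uM Triacsin C.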

[8] = target: Ubiquitin carboxyl-terminal hydrolase 1 (Homo sapiens) (UniProt O94782); experiment: Inhibitors of USP1/UAF1: Pilot qHTS (AID 504865);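 note: rhodamine fluorescence freed from ubiquitin-rhodamine substrate followed over time; top concentration of the series differs between compounds; % is set by controls: 0 for no effect and ±100 for the full control effect; nearly all actives have a fitted effect of over 35% in size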
Procedure, shortened: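 USP1/UAF1 complex (1nM) preincubated with compound 15 min at room temperature, then Ub-Rho substrate (150nM final) added. Fluorescence read kinetically at 480/540 nm, 6 reads every 60 seconds. Buffer: 50mM HEPES pH 7.8, 0.5mM EDTA, 0.1 mg/ml BSA, 1mM TCEP, 0.01% Tween-20.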

[9] = target: Luciferin 4-monooxygenase (Photinus pyralis) (UniProt P08659); experiment: Biochemical firefly luciferase enzyme assay for NPC (AID 624030);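 note: purified P. pyralis luciferase at 10 nM with luciferin and ATP substrate; 0% = DMSO and -100% = full luciferase inhibition by PTC124 control; nearly all actives have a fitted effect of over 70% in size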
Procedure, shortened: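 Purified P. pyralis luciferase at 10 nM in 50 mM Tris Acetate (final), luminescence read within 5 minutes of enzyme addition to compounds. Activity normalised to PTC124 versus DMSO; concentration-response curves classed by r2, magnitude and activity.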

[10] = S16 Schwann cell PMP22 intronic element firefly luciferase assay (AID 624032);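 note: plate controls were DMSO for no effect and PTC124 positive control mean for full effect; nearly all actives have a fitted effect of over 30% in size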
Procedure, shortened: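 Rat S16 Schwann cells stably carrying firefly luciferase driven by a PMP22 intronic element, in 10% FBS, treated 24 h at 37 C. ONE-Glo luminescence normalized to PTC124 control and DMSO (0%); curves classed by r2, magnitude and activity.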

[11] = qHTS profiling for inhibitors of Plasmodium falciparum proliferation (AID 504749);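 note: 0% = DMSO vehicle and full inhibition = artemisinin control; nearly all actives have a fitted effect of over 60% in size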; settings: P. falciparum in erythrocytes, SYBR Green DNA, 72 h, at 12.8 µM (top of the series)
Procedure, shortened: (§1)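 Readout was DNA-dye fluorescence from lysed cultures, ex 485/em 535 nm. Parasitized red cells had grown 72 h with compound; data scaled between 0.29 uM artemisinin and DMSO wells and corrected using vehicle-only plates.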

[12] = tested on: CP191; experiment: as above; settings: P. falciparum in erythrocytes, SYBR Green DNA, 72 h; series mostly up to 12.8 µM
Procedure, shortened: as §1

[13] = tested on: CP217; experiment: as above; settings: P. falciparum in erythrocytes, SYBR Green DNA, 72 h; series mostly up to 12.8 µM
Procedure, shortened: as §1

[14] = tested on: CP250; experiment: as above; settings: P. falciparum in erythrocytes, SYBR Green DNA, 72 h; series mostly up to 12.8 µM
Procedure, shortened: as §1

[15] = tested on: CP256; experiment: as above; settings: P. falciparum in erythrocytes, SYBR Green DNA, 72 h; series mostly up to 12.8 µM
Procedure, shortened: as §1

[16] = tested on: FAB9; experiment: as above; settings: P. falciparum in erythrocytes, SYBR Green DNA, 72 h; series mostly up to 12.8 µM
Procedure, shortened: as §1

[17] = tested on: JCK; experiment: as above; settings: P. falciparum in erythrocytes, SYBR Green DNA, 72 h; series mostly up to 12.8 µM
Procedure, shortened: as §1

[18] = target: Glucocorticoid receptor (Homo sapiens) (UniProt P04150); experiment: GR-EFC Redistribution (AID 451; calls by dose curve; note: potency is the fitted concentration of half-maximal effect); settings: CHO-K1 GR-EFC translocation, beta-gal luminescence, 2 h
Procedure, shortened: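 CHO-K1 cells expressing nuclear EA and GR-ED fragments of b-gal; compounds titrated up to 46 uM final, 2 h at 37 C. GR nuclear translocation read as complemented b-gal luminescence after 1 h RT detection.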

[19] = target: ATP-dependent 6-phosphofructokinase (Trypanosoma brucei brucei) (UniProt O15648); experiment: qHTS Assay to Find Inhibitors of T. brucei phosphofructokinase: hit validation (AID 492961); note: % is set by controls: 0 for no effect and ±100 for the full control effect
Procedure, shortened: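 Luminescence from ADP-Glo reports ADP generated as T. brucei PFK (1.25 nM) phosphorylates 0.5 mM fructose-6-phosphate using 0.1 mM ATP. Reactions ran 45 min at room temperature, pH 8.0.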

[20] = measured here: cell count channel max response
[21] = measured here: lipid channel max response

Sequence of 3',5'-cyclic-AMP phosphodiesterase 4B (Homo sapiens) (Q07343 whole entry, looked up): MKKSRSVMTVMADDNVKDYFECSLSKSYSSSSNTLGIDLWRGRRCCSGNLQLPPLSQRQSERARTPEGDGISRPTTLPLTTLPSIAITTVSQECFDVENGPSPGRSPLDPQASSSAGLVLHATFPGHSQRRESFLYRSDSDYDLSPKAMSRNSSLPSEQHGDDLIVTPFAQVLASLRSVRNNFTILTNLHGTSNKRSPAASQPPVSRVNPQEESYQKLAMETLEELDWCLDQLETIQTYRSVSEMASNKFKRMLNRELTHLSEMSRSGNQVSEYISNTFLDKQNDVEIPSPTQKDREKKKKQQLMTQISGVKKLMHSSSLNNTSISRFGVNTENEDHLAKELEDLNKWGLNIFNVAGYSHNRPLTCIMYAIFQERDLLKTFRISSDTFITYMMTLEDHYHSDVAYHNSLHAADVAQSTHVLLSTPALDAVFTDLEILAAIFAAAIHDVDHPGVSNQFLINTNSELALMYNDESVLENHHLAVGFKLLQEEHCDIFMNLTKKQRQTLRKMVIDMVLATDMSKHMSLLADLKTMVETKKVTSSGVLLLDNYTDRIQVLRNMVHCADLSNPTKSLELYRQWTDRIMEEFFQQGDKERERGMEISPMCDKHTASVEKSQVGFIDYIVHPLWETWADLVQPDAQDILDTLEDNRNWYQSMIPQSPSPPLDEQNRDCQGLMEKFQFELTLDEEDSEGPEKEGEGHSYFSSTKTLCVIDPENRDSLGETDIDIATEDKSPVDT
Sequence of Ubiquitin carboxyl-terminal hydrolase 1 (Homo sapiens) (O94782 whole entry, looked up): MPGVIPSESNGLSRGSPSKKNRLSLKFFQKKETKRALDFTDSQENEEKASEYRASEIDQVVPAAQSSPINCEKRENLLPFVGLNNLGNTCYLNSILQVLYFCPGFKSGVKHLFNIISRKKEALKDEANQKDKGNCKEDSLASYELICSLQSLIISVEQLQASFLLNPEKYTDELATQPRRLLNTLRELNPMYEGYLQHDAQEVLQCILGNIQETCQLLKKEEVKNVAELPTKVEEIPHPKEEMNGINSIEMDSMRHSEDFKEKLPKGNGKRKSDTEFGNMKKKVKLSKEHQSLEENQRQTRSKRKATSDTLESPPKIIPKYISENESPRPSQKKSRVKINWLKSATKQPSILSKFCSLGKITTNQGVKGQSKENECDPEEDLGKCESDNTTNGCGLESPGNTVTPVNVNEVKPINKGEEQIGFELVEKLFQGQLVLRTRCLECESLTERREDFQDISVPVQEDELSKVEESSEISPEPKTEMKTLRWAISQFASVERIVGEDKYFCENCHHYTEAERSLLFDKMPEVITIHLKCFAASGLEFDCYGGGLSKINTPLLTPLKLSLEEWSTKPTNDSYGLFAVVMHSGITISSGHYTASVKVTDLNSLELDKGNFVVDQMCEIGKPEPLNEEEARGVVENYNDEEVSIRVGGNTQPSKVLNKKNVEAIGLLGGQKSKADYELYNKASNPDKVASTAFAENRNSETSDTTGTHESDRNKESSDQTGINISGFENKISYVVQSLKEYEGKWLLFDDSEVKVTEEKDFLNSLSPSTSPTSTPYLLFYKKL
Sequence of Cytochrome P450 1A2 (Homo sapiens) (P05177 whole entry, looked up): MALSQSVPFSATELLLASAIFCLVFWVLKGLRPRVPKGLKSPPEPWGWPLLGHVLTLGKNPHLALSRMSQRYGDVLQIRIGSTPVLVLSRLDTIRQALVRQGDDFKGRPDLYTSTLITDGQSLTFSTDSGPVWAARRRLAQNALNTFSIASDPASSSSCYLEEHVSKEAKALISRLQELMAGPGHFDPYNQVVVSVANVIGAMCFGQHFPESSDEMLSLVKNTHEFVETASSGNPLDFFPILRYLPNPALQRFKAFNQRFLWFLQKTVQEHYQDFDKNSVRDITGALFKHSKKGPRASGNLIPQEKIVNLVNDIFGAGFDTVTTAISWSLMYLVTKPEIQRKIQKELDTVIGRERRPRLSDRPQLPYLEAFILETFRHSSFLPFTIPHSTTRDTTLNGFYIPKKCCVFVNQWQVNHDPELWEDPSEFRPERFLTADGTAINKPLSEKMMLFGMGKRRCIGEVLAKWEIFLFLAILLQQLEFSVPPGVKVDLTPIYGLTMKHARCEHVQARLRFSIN
Sequence of Luciferin 4-monooxygenase (Photinus pyralis) (P08659 whole entry, looked up): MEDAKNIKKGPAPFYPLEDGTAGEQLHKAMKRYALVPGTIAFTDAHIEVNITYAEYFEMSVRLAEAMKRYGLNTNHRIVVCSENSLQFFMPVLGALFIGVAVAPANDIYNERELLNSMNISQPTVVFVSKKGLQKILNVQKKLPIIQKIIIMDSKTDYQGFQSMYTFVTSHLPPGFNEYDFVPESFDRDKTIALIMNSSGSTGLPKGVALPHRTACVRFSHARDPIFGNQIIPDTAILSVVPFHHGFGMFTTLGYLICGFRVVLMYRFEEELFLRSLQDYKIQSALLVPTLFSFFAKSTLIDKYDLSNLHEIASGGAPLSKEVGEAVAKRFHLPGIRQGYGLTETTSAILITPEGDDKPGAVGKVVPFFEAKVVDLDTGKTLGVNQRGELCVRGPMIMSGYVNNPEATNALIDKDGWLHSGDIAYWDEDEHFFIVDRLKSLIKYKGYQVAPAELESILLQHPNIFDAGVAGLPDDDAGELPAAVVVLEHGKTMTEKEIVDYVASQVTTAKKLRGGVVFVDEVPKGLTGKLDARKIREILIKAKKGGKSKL
Sequence of ATP-dependent 6-phosphofructokinase (Trypanosoma brucei brucei) (O15648 whole entry, looked up): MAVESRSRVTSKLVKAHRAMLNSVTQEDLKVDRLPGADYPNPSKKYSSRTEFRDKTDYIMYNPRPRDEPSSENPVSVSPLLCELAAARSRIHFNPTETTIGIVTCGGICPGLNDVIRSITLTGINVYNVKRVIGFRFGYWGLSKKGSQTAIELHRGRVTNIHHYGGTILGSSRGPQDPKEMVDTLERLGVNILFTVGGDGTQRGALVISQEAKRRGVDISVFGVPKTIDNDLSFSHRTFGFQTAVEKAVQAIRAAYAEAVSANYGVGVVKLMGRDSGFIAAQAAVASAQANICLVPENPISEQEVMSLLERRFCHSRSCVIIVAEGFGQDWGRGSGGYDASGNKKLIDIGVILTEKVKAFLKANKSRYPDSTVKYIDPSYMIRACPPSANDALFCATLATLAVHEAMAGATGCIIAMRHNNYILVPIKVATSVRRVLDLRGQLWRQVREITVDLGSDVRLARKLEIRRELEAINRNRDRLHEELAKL
Sequence of Glucocorticoid receptor (Homo sapiens) (P04150 whole entry, looked up, the tested form may be a part): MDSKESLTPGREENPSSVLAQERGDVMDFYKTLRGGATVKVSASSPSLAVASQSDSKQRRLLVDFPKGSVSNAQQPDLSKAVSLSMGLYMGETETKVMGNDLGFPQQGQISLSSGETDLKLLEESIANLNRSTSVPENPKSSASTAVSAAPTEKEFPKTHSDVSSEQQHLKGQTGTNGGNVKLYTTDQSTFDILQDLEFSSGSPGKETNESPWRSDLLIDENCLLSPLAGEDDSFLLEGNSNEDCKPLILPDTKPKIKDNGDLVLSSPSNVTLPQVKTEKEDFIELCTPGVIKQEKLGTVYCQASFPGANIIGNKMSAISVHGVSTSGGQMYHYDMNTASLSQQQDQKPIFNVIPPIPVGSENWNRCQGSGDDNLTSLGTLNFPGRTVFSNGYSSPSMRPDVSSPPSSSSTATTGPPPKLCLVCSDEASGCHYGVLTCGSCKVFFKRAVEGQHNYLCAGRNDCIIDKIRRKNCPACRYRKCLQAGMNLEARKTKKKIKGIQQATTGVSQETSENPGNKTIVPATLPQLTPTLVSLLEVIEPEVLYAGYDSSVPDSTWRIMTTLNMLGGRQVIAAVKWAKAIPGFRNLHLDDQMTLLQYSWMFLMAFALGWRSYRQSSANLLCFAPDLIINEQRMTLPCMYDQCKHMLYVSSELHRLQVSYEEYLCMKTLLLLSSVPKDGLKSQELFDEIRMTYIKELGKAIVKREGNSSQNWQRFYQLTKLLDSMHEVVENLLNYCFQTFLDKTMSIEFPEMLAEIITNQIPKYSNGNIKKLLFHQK

NC(=O)c1ccc[n+]([C@@H]2O[C@H](COP(=O)([O-])OP(=O)(O)OC[C@H]3O[C@@H](n4cnc5c(N)ncnc54)[C@@H](O)[C@@H]3O)[C@@H](O)[C@@H]2O)c1
inactive: outcome [1] | Potency [2] | activity change, negative = inhibition [3] 1.83% | outcome [4] | Potency [5] | outcome [6] | activity change, negative = inhibition [7] -1.1% | Potency [8] | Potency [9] | Potency [10] | activity, negative = inhibition ([11]; parasite line A) 0.56% | activity, negative = inhibition ([11]; parasite line B) 2.43% | Potency [12] | Potency [13] | Potency [14] | Potency [15] | Potency [16] | Potency [17]
-22.7%: max response [7, 21]
-9.17%: max response [7, 20]

Cc1c(C)c2c(c(C)c1O)CC[C@@](C)(C(=O)O)O2
-15.9%: max response [7, 20]
-17.6%: max response [7, 21]
inactive: outcome [1] | activity change, negative = inhibition [3] 9.85% | outcome [4] | Potency [18] > 20.6 µM | outcome [6] | activity change, negative = inhibition [7] 0.436% | Potency [8]
active: Potency [2] 20 µM

CN=C(NC#N)NCCSC[C@H]1N=CN=C1C
inactive: outcome [1] | Potency [2] | activity change, negative = inhibition [3] -3.43% | outcome [4] | Potency [5] | outcome [6] | activity change, negative = inhibition [7] -0.0882% | Potency [8]
-1.32%: max response [7, 21]
-1.59%: max response [7, 20]

C[C@H](C(=O)O)c1cccc(Oc2ccccc2)c1
-2.59%: max response [7, 21]
0.75%: max response [7, 20]
inactive: outcome [1] | Potency [2] | activity change, negative = inhibition [3] 4.26% | outcome [4] | Potency [5] | activity change, negative = inhibition [7] 0.849% | outcome [19] | Potency [8] | Potency [9] | Potency [10] | activity, negative = inhibition ([11]; parasite line A) 2.84% | activity, negative = inhibition ([11]; parasite line B) 14.9% | Potency [12] | Potency [13] | Potency [14] | Potency [15] | Potency [16] | Potency [17]

CC(=O)OCC(=O)[C@@]1(O)[C@H](C)C[C@@H]2[C@H]3CCC4=CC(=O)C=C[C@]4(C)[C@]3(F)[C@@H](O)C[C@@]21C
-15.2%: max response [7, 20]
inactive: outcome [1] | Potency [2] | activity change, negative = inhibition [3] -0.305% | outcome [4] | Potency [5] | outcome [6] | activity change, negative = inhibition [7] -3.21% | outcome [19] | Potency [8] | Potency [9] | Potency [10] | activity, negative = inhibition ([11]; parasite line A) 0.4% | activity, negative = inhibition ([11]; parasite line B) -1.7% | Potency [12] | Potency [13] | Potency [14] | Potency [15] | Potency [16] | Potency [17]
-18.5%: max response [7, 21]
